The record followed here is PubChem BioAssay (NCATS).

The nature of assay [1]: qHTS Assay for Lipid Storage Modulators (AID 1519; calls by dose curve; as to activity change, negative = inhibition: % is scaled to controls: 0 for no effect and ±100 for the full control effect). The note with it: Drosophila S3 cells, BODIPY lipid droplet/cell ratio, laser cytometry, cells loaded with oleic acid. In a few lines:
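Cells seeded at 5,000 per well were treated with compounds over a concentration series and loaded with oleic acid (400 uM, as added). Lipid droplet fluorescence (488 nm excitation, 500-530 nm channel) was read by laser-scanning cytometry and normalized to 20 uM Triacsin C.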
Background: qHTS replaces the single test concentration by a dilution series.

Assay [2] deals with DNA repair nuclease/redox regulator APEX1 (Homo sapiens) (UniProt P27695). Description: qHTS Validation Assay for Inhibitors of the Human Apurinic/apyrimidinic Endonuclease 1 (APE1) (AID 1705;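 also: TAMRA fluorescence gain over two minutes as APE1 cuts a quenched THF abasic duplex; % is scaled to controls: 0 for no effect and ±100 for the full control effect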). Summed up: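 Endonuclease activity of human APE1 is followed as dequenching when the enzyme incises a tetrahydrofuran abasic site in a short duplex labelled 5'-TAMRA/3'-BHQ-2 (50 nM final), after 15 min enzyme–compound preincubation at room temperature.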

Assay [3] is described as follows: Counterscreen for APE1 Inhibitors: Fluorescent Dye Displacement Validation Assay (AID 1707).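 Also: plate controls were ThO with dsDNA and no compound for no effect and ThO without dsDNA for full effect.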 In a few lines:
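Thiazole Orange displacement from dsDNA: 250 nM ThO with 50 nM TAMRA-labelled abasic-site (tetrahydrofuran) duplex in 50 mM Tris-HCl pH7.5, 50mM NaCl, 2 mM MgCl2, 0.01% Tween-20. Loss of endpoint fluorescence (ex 480 nm, em 540 nm) flags DNA binders.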

In assay [4] the target is Endonuclease 4 (Escherichia coli (strain K12)) (UniProt P0A6C1). Description: Counterscreen for APE1 Inhibitors: qHTS Validation Assay for Inhibitors of Endonuclease IV (AID 1708). Also: % is scaled to controls: 0 for no effect and ±100 for the full control effect. In a few lines: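 E. coli EndoIV at 2 nM final, preincubated 15 min at room temperature with compound, then 50 nM TAMRA/BHQ-2 THF abasic-site duplex added. Buffer: 50 mM Tris-HCl pH 7.5, 50 mM NaCl, 2 mM MgCl2, 1 mM DTT, 0.01% Tween-20. Kinetic fluorescence increase, third minus first read.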
Background: A counterscreen serves to expose hits that act by an unwanted route or on another target.

A short description of assay [5]: qHTS for differential inhibitors of proliferation of Plasmodium falciparum line 7G8 (AID 1815).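 Also: parasite growth measured after three days of incubation.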 Also: potency is read from the fitted curve at half-maximal effect.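 As to activity change, negative = inhibition: plate controls were vehicle wells for no effect and reference inhibitor wells for full effect.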
Assay [6] is described as follows: qHTS for differential inhibitors of proliferation of Plasmodium falciparum line GB4 (AID 1816).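 Also: parasite growth measured after 72 h incubation.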 Also: potency is read from the fitted curve at half-maximal effect.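 As to activity change, negative = inhibition: 0% = vehicle DMSO and -100% = reference inhibitor.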 Conditions: Potency: Plasmodium falciparum GB4 proliferation inhibition.
Assay [7] can be described thus: qHTS for differential inhibitors of proliferation of Plasmodium falciparum line 3D7 (AID 1876). Also: potency is read from the fitted curve at half-maximal effect.
Assay [8] in a line: Validation of Assay for Modulators of Lamin A Splicing (AID 1459; active = well fitted curve in the direction sought with a large enough effect in the signal ratio; the % refers to the signal ratio;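 also: cells exposed to compound for two days before reading; 0% is about no effect; ratio rise marks activators and ratio drop marks inhibitors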). Summed up:
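Splicing correction is reported by an EGFP-containing lamin A minigene in stably transfected S3 HeLa cells, while DsRed2 controls for viability and nonspecific signal. Cells are exposed to compounds for 48 hrs before the GFP over RFP ratio is taken.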

For assay [9], the target named is Alpha-galactosidase A (Homo sapiens) (UniProt P06280). Description: Counterscreen for Glucocerebrosidase Inhibitors: qHTS Assay for Human alpha-Galactosidase at pH 4.5 (AID 992). Also: 0% is about no effect. In a few lines: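 Enzyme at 2 nM final was combined with compound (0.7 nM to 77 uM) and 80 uM 4-methylumbelliferyl alpha-D-galactopyranoside in 50 mM citric acid, 0.005% Tween-20, pH 4.5. After 20 min at room temperature, fluorescence was read (Ex 365/Em 440 nm); AC50 came from Hill fits.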

For assay [10], the target named is alpha-glucosidase (Oryza sativa, rice) (UniProt Q653V4). Description: Counterscreen for Glucocerebrosidase Inhibitors: qHTS Assay for Rice alpha-Glucosidase at pH 5.0 (AID 997).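 Also: 0% = full activity with enzyme and -100% = basal without enzyme.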 Summed up: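 Rice alpha-glucosidase (4 nM final) with 400 uM 4-methylumbelliferyl-alpha-D-glucopyranoside in citrate buffer pH 5.0, 20 min at room temperature, stopped at pH 10; fluorescence 365/440 nm, compounds 0.7 nM–77 uM, AC50 from Hill fits.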

[11] abbreviates: measured here: cell count channel max response.
Setting [12] is: measured here: lipid channel max response.

Where “and” joins values, the source holds several entries; their conditions need not be identical. Equal values may be shown once. Results filed as inconclusive are left out. Calls of active or inactive are those of the source. Unless noted, calls follow the shape of the dose curve; as a rule, active = well fitted curve in the direction sought with a large enough effect; inconclusive = small, poorly fitted or top-dose-only effect, or another doubt; inactive = no such curve, though single readings can be large; an effect the other way counts as inactive or inconclusive.

Chain of DNA repair nuclease/redox regulator APEX1 (Homo sapiens) (P27695 whole entry, looked up): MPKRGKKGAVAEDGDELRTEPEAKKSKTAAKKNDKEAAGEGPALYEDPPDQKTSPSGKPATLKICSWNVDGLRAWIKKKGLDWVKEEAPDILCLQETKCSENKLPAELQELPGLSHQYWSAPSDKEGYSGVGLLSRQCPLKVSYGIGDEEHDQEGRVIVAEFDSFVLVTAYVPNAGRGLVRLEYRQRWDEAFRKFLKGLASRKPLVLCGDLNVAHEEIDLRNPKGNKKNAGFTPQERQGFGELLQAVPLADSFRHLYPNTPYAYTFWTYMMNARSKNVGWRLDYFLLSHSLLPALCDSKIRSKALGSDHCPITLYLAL
Chain of Alpha-galactosidase A (Homo sapiens) (P06280 whole entry, looked up): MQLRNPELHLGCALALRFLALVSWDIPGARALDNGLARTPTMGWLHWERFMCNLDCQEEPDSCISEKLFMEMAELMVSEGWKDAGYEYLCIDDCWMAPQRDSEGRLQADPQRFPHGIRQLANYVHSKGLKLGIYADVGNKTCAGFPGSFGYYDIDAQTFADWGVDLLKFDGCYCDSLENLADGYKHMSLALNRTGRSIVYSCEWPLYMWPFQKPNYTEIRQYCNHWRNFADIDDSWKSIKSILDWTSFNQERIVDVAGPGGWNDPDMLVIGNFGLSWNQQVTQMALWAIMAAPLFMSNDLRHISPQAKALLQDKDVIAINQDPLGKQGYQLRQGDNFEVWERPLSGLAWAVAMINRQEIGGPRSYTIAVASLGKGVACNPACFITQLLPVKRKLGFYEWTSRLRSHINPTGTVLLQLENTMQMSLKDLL

On to `CNC1(C)C2CCC(C2)C1(C)C` (stereo not given), for which, in assay [1] (at 57.5 µM (top of the series)), the activity change, negative = inhibition was 2.62% (inactive). The max response in assay [1] (setting [11]) came out at 45.4%; in assay [1] (setting [12]) it was 47.5%. The Potency result in assay [2], in assay [4], in [5] and in [7] was “inactive” each time. For the same molecule, in [3], the call was inactive. Further, the Potency in assay [6] is 12.6 µM (active).

For `CCN(Cc1ccncc1)C(=O)C(CO)c1ccccc1` (stereo not given), the call in assay [8] and in assay [3] was inactive. Further, the Potency result in assay [2], in assay [5], in assay [6] and in [7] was “inactive” in each case.

With `Cc1ccc(Cl)c(Nc2ccccc2C(=O)O)c1Cl`, the result in assay [9], in assay [10] and in [3] was inactive. For the same molecule, the activity change, negative = inhibition in assay [1] (at 25.7 µM (top of the series)) is -1.03% (inactive); in [1] (at 57.5 µM (top of the series)) it was 12.3% (inactive) and -1.87% (inactive). The max response in assay [1] (setting [11]) was -11.2% and 0.124% and -35.9%; in [1] (setting [12]) it was -11.6% and 13.1% and -37%. In addition, the Potency entry in assay [2], in [4], in [5], in assay [6] and in assay [7] was “inactive” each time.

Turning to `c1cnc(N2CCN(Cc3ccc4c(c3)OCO4)CC2)nc1`, the molecule was called inactive in assay [9], in [10] and in assay [3]. Moreover, the activity change, negative = inhibition in [1] (at 25.7 µM (top of the series)) is 3.16% (inactive); in assay [1] (at 57.5 µM (top of the series)), 2.74% (inactive). Moreover, the max response was -1.42% and -12.3% in [1] (setting [11]); 3.03% and -8.1% in assay [1] (setting [12]). For the same molecule, the Potency result in assay [2], in assay [4], in assay [5] and in assay [7] was “inactive” throughout.

On to `CC(C(=O)O)c1ccc(CC2CCCC2=O)cc1` (stereo not given), for which the outcome in assay [8] and in assay [3] was inactive. Moreover, the Potency result in assay [2], in assay [5], in [6] and in [7] was “inactive” throughout.

`CCn1ccnc1CC1COc2ccccc2O1` (stereo not given): the activity change, negative = inhibition in assay [1] (at 57.5 µM (top of the series)) was 1.49% (inactive). For the same molecule, the max response in [1] (setting [11]) is 56.5%; in assay [1] (setting [12]), 60.7%. Further, the Potency entry in [2], in assay [4] and in assay [7] was “inactive” each time. In assay [3], the molecule was called inactive.

As to `CN(C)CC[C@@H](c1ccc(Br)cc1)c1ccccn1`, the Potency entry in assay [2] and in [4] was “inactive” throughout. In [3], the result was inactive.

As for `NC(N)=N/N=C/c1c(Cl)cccc1Cl`, the Potency result in [2] and in assay [4] was “inactive” each time. Besides, in assay [3], the outcome was inactive.

With `C[N+](C)(C)CCCCCCCCCC[N+](C)(C)C`, the call in [9], in assay [10] and in assay [3] was inactive. Further, the activity change, negative = inhibition in assay [1] (at 25.7 µM (top of the series)) is -3.64% (inactive). Moreover, the max response in [1] (setting [11]) was -13.2%; in assay [1] (setting [12]), -14.8%. Further, the Potency entry in assay [4] is “inactive”.

Take `O=C(O)CN(CCOCCOCCN(CC(=O)O)CC(=O)O)CC(=O)O`: the call in assay [9], in assay [10] and in assay [3] was inactive. Besides, in assay [1] (at 57.5 µM (top of the series)), the activity change, negative = inhibition was 0.929% (inactive). Further, the max response was -9.11% in assay [1] (setting [11]) and -9.56% in assay [1] (setting [12]). Also, the Potency entry in assay [2], in assay [5], in assay [6] and in assay [7] was “inactive” throughout.

Regarding `CCCN(CCC)CCc1cccc2c1CC(=O)N2`, the molecule was classed as inactive in assay [9], in assay [10] and in assay [3]. Moreover, the activity change, negative = inhibition in assay [1] (at 57.5 µM (top of the series)) was 5.49% (inactive). Also, the results for the max response in [1] (setting [11]) and in [1] (setting [12]) were 9.72% and 11.6%, respectively. Also, the Potency entry in assay [4], in [5], in [6] and in assay [7] was “inactive” throughout.

Take `OCCN1CCN(CCCN2c3ccccc3C=Cc3ccccc32)CC1`: the call in assay [9], in assay [10] and in [3] was inactive. In addition, in [1] (at 57.5 µM (top of the series)), the activity change, negative = inhibition was -1.21% (inactive). Further, the max response in assay [1] (setting [11]) and in assay [1] (setting [12]) was 45.9% throughout. The Potency result in assay [2] and in assay [4] was “inactive” throughout. Further, the Potency in [5] was 3.16 µM (active) and 3.98 µM (active); in assay [6], 5.01 µM (active) and 4.47 µM (active); in assay [7], 11.2 µM (active) and 8.91 µM (active).
